From PubChem BioAssay AID1863 (Southern Research Specialized Biocontainment Screening …, 2009)
Screen size: about 300,000 compounds; about 480 (0.16%) were called active.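 The calls were made as follows: active = inhibition over 29.93%, a cutoff 3 SD above the screen mean, later confirmed by dose response; inconclusive = inhibition over 29.93% but no dose response follow-up; inactive = inhibition at most 29.93% or unconfirmed.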 These entries were drawn from the full list. Entries with a potency or affinity are not part of this list.

experiment: PhoP-dependent GFP reporter repression – Salmonella Typhimurium, primary screen (AID 1863);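 also: 0% = low Mg2+ inducing control and 100% = high Mg2+ repressing control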; conditions: S. Typhimurium PhoP-regulated promoter GFP reporter, 4 h; at 50 µM; hits give high values

inhibition, inactive:
Cc1cc(C)n(CC(=O)N2c3ccccc3Sc3ccc(C(F)(F)F)cc32)n1 -5.1%
Cc1cc[n+](-c2[nH]c(=O)sc2/C=N/N=C(\[O-])CCn2c3ccccc3c3ccccc32)cc1 1.47%
Cn1c(=O)oc2cc(S(=O)(=O)NCCC(=O)N3CCc4ccccc4C3)ccc21 -8.83%
COc1ccc(C(CNS(=O)(=O)c2ccc(F)cc2)N2CCN(C)CC2)cc1 (stereo unspecified) 3.53%
NC(=O)COC(=O)C12CC3CC(CC(O)(C3)C1)C2 17.4%
CCOc1ccc(C(C)=O)cc1CSc1nc(C)cc(C)n1 4.1%
CC(=O)c1cccc(NC(=O)NC2CCCCC2)c1 -2.42%
COCCn1c(-c2ccc(Cl)cc2)cnc1SCC(=O)NCCc1ccc(OC)c(OC)c1 12.7%
C=COCCn1c(-c2nonc2N)nc2ccccc21 18.4%
CC(C)CCOC(=O)C[N+](C)(C)CCOC1CC2CCC1(C)C2(C)C (stereo unspecified) -2.94%
CCCCOC(=O)C[N+](C)(C)CCOC1CC2CCC1(C)C2(C)C (stereo unspecified) -9.77%
CCOC(=O)C[N+](C)(C)CCOC1CC2CCC1(C)C2(C)C (stereo unspecified) 6.45%
CCCOC(=O)C[N+](C)(C)CCOC1CC2CCC1(C)C2(C)C (stereo unspecified) -23.2%
CC(C)CCNC(=O)C1(c2cccs2)CCOCC1 -3.36%
O=C(NCc1ccccn1)Nc1cccc(Cl)c1Cl 7.04%
O=C1C=C(O)c2c(O)cccc2C1=O 5.73%
O=C1C=C(O)c2cccc(O)c2C1=O 4.81%
CC(=O)c1cccc(NC(=O)CCc2nnc3ccc(N4CCOCC4)nn23)c1 9.13%
Cc1ccc(-c2csc3nc4c5ccccc5c(NCCCN5CCOCC5)nn4c(=O)c23)cc1 2.89%
O=c1c2ccccc2nc2c3ccccc3c(NCCN3CCOCC3)nn12 -8.49%
COc1cccc(/C=N/NC(=O)c2ccc(CN3c4cccc5cccc(c45)S3(=O)=O)cc2)c1 -6.43%
Cc1cc(OCC(O)CNC(C)(C)C)ccc1Cl (stereo unspecified) -6.41%
OC(CNCCc1ccc(Cl)cc1)COc1ccc2ccccc2c1 (stereo unspecified) 7.14%
Cc1nc(N)nc(N/N=C/c2ccccc2)n1 -5.41%
COCC(C)NS(=O)(=O)c1ccccc1 (stereo unspecified) -1.07%
CC(=O)c1cccc(NC(=O)c2sc3nc4n(c(=O)c3c2C)CCCCC4)c1 11.4%
O=C(CN1CCCc2ccccc21)N/N=C/c1c(O)ccc2ccccc12 41.7%
Oc1ccc2ccccc2c1/C=N/Nc1ccccc1 -2.22%
NC(=S)N/N=C/c1c(O)ccc2ccccc12 -8.26%
O=C(CN1CCOCC1)N/N=C/c1c(O)ccc2ccccc12 3.4%
CCc1nccn1CCC(=O)N1CCCC(N2CCN(c3cccc(Cl)c3)CC2)C1 (stereo unspecified) -2.69%
CN1CCCN(C(=O)c2cccc3ccccc23)CC1 -0.73%
O=C1CC(C(=O)N2CCN(c3ccc(F)cc3)CC2)CN1CCc1ccccc1 (stereo unspecified) 5.66%
CCCN(CC(=O)Nc1ccccc1C)C(=O)COc1ccc2c(c1)CCC2 -2.3%
CN1CCCN(C(=O)c2c(F)cccc2Cl)CC1 -6.36%
CCCS(=O)(=O)N1CCN(C(=O)COc2ccccc2)CC1 1.1%
O=C(C[n+]1cc(-c2ccc(F)cc2)n2c1CCC2)Nc1nc(-c2ccccc2)cs1 14.9%
O=C(C[n+]1cc(-c2ccccc2)n2c1CCC2)Nc1nc(-c2ccccc2)cs1 2.36%
O=C(C[n+]1cc(-c2ccccc2)n2c1CCC2)N1c2ccccc2Sc2ccccc21 9.1%
O=C(C[n+]1cc(-c2ccc(Cl)cc2)n2c1CCC2)N1c2ccccc2Sc2ccccc21 17.8%
Cn1c(NC(=O)C[n+]2cc(-c3ccc(F)cc3)n3c2CCC3)cc(=O)n(C)c1=O 4.11%
Cn1c(NC(=O)C[n+]2cc(-c3ccc(Cl)cc3)n3c2CCC3)cc(=O)n(C)c1=O 4.64%
CC1CCc2c(nc3ncnn3c2N2CC(C)OC(C)C2)C1 (stereo unspecified) -10.6%
Cc1ccc(S(=O)(=O)CCC(=O)Oc2ccc(-c3nnco3)cc2)cc1 -2.63%
COc1cccc(CN2CCN(Cc3cc(OC)c(OC)cc3OC)CC2)c1 -6.37%
COc1ccc2cc(C(=O)N/N=C/c3sc4ccccc4c3O)ccc2c1 9.41%
O=C(N/N=C/c1ccccc1F)c1cccc2ccccc12 -1.58%
COc1ccc(C(=O)N/N=C/c2c[nH]c3ccccc23)cc1 4.37%
O=C(N/N=C/c1ccccc1O)c1cccc2ccccc12 7.21%
CCC(=O)N1CCc2cc(Br)cc(S(=O)(=O)CCC(=O)NCCOC)c21 1.63%
COC(=O)[C@@H](NC(=O)Nc1ccc(OC(F)(F)F)cc1)C(C)C -9.58%
O=C1CC(c2ccccc2Cl)Cc2c1cnn2-c1nc2ccccc2s1 (stereo unspecified) -5.22%
Cc1nn(C)c(C)c1CN(C)C(=O)CCCC(=O)O -3.44%
CCOc1ccccc1-c1ccc(C(=O)NCc2ccccc2)o1 -2.75%
Cc1c(Cl)cccc1NC(=O)CNC(=O)c1ccc(F)cc1 -6.63%
O=C1C(=O)N(CCO)C(c2cccc(F)c2)/C1=C(\O)c1ccc(Cl)cc1 (stereo unspecified) 0.663%
O=C(COC(=O)CCCN1C(=O)c2cccc3cccc(c23)C1=O)Nc1cccc(Br)c1 5.32%
Cc1ccc(C2=NN(CC(=O)NCc3ccccn3)C(=O)CC2)cc1 15.1%
O=C(Nc1cccc(Cl)c1)NC1CCS(=O)(=O)C1 (stereo unspecified) 0.08%
CCCCCC[N+](C)(C)CC/C=C1/c2ccccc2Sc2ccc(Cl)cc21 -5.82%
CCCCCCCCCCC[N+](C)(C)CC/C=C1/c2ccccc2Sc2ccc(Cl)cc21 0.18%
CCC(Sc1ccccc1C(=O)O)C(=O)O (stereo unspecified) -0.12%
O=C(O)c1ccccc1SSc1ccccc1C(=O)O -0.72%
O=C1C(Cl)=C(Nc2ccccc2)C(=O)c2ccccc21 4.63%
CCNC1=C(Cl)C(=O)c2ccccc2C1=O 22.7%
O=C(CCCN1C(=O)c2ccccc2C1=O)Nc1ccccn1 -1.86%
CCC1(c2ccccc2)NC(=O)N(CC(=O)Nc2cc(S(=O)(=O)N3CCOCC3)ccc2OC(C)C)C1=O (stereo unspecified) -0.1%
COc1ccc(C(=O)CCC(=O)NCCc2c[nH]c3ccccc23)cc1 8.52%
Cc1cccc(NS(=O)(=O)c2cccs2)c1 16.6%
Cc1nc([N+](=O)[O-])c(Br)n1CC(=O)c1ccc(F)cc1 7.24%
Cc1nc([N+](=O)[O-])c(Br)n1CC(=O)c1ccc(Br)cc1 8.26%
Nc1cc(Nc2ccccc2)c2nonc2c1[N+](=O)[O-] -3.49%
O=[N+]([O-])c1c(Nc2ccccc2O)cc(Cl)c2nonc12 16.1%
O=[N+]([O-])c1c(Nc2ccc(O)cc2)cc(Cl)c2nonc12 20%
Nc1cc(N2CCCCCC2)c2nonc2c1[N+](=O)[O-] -3.85%
Cc1c(NC(=O)c2ccc(S(=O)(=O)N3CCOCC3)cc2)c(=O)n(-c2ccccc2)n1C -7.51%
OCCC1CN(Cc2cccn2-c2ccccn2)CCN1C1CCCC1 (stereo unspecified) -4.15%
COc1ccccc1C(c1nnnn1C1CCCC1)N1CCN2CCCC2C1 (stereo unspecified) 2.8%
CCC1(C)Cc2c(sc3nc(SCC(=O)c4ccccc4)[nH]c(=O)c23)CO1 (stereo unspecified) -14.9%
Nc1nonc1C(=O)N/N=C/c1ccc(Br)o1 -2.96%
Nc1nonc1C(=O)N/N=C/c1cc2c(cc1Br)OCO2 3.06%
Nc1nonc1-n1nnc(C(=O)N/N=C/c2c(Cl)cccc2Cl)c1CSC1=NCCS1 6.32%
Nc1nonc1-n1nnc(C(=O)N/N=C/c2ccc(Br)cc2)c1CSC1=NCCS1 44.3%
O=C(NCc1ccco1)C1CCCN(S(=O)(=O)c2ccc(Cl)cc2)C1 (stereo unspecified) 0.1%
COc1ccc(-c2cccc(NC(=O)COc3ccc(Cl)cc3)c2)nn1 -8.03%
CCCCCCCCCC[n+]1cccc(C(=O)N(CC)CC)c1 11%
CCCCCCCC[n+]1cccc(C(=O)N(CC)CC)c1 7.46%
CCC(=O)NC(=S)Nc1ccc(N2CCN(C(=O)c3ccc(Cl)cc3)CC2)cc1 2.66%
CC(=O)/C=C1\SC(CC(=O)O)C(=O)N1c1ccccc1 (stereo unspecified) -3.51%
COc1ccc2nc(SCC(N)=O)cc(C)c2c1 -2.01%
CC1CCN(CC(O)CN2c3ccccc3Sc3ccccc32)CC1 (stereo unspecified) 11.3%
CN1CCCC(CN2c3ccccc3Sc3ccccc32)C1 (stereo unspecified) 5.69%
Cc1c(N=Cc2cc(Br)cc(Br)c2O)cccc1C(=O)O 20.2%
O=C(O)c1cccc(N/N=C/c2cc(Br)cc(Br)c2O)c1 -5.01%
N#CCCn1nc(-c2ccccc2)c2ccccc2c1=O 0.37%
Cc1ccc(N2C(=O)Nc3ccccc3C2(O)C(=O)N2CCN(c3ccccn3)CC2)cc1C (stereo unspecified) 1.22%
